In PubChem BioAssay (NCATS):
Records with an inconclusive call do not appear. The source made the active and inactive calls. Unless noted, calls come from the whole dose curve; as a rule, active = well fitted curve in either direction with a large enough effect (not every such curve was filed as active); inconclusive = small, poorly fitted or top-dose-only effect, or another doubt; inactive = flat fitted curve, though single readings scatter.

How the values were obtained:
[1] = target: Lysosomal acid glucosylceramidase (Homo sapiens) (UniProt P04062); experiment: Glucocerebrosidase-p2 (AID 348; in the data active = potency below about 10 µM; note: potency is the fitted concentration of half-maximal effect); details: purified GBA, blue fluorogenic substrate, 40 min
Sequence of Lysosomal acid glucosylceramidase (Homo sapiens) (P04062 whole entry, looked up): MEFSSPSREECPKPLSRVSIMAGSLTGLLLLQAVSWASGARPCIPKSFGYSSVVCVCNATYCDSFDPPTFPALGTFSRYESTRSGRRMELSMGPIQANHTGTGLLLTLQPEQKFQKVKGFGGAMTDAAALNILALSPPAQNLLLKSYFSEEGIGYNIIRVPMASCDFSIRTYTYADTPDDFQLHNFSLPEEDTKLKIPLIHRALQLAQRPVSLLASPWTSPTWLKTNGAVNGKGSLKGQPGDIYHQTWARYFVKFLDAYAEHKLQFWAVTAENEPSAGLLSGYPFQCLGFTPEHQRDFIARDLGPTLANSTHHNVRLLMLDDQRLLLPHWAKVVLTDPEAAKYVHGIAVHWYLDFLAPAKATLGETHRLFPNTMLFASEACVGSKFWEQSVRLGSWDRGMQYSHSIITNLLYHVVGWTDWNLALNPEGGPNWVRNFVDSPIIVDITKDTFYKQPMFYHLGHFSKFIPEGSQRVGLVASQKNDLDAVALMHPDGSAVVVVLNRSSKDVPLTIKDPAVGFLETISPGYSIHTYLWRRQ
In short: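 Compounds titrated from 0.6 nM upwards against 0.2 nM enzyme in pH 5.9 citric acid/KH2PO4, taurocholate, tween-20; blue fluorogenic substrate 80 uM, 40 min room temperature, stopped and read Ex 365/Em 440 for AC50.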

[2] = AP1 Signaling Pathway (AID 357); details: ME-180 AP-1-bla reporter, EGF-induced, beta-lactamase ratio, 5 h; at 7.69 µM (top of the series) unless noted;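 note: ME-180 reporter cells stimulated with EGF at its EC50 level; % is set by controls: 0 for no effect and ±100 for the full control effect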
In short: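 Read-out was the 460nm/530nm emission ratio (excitation 405nm) after CCF4 loading for 2.5 hours at room temperature. Cells carried an AP-1-driven beta-lactamase reporter, were stimulated with EC50 EGF plus compound for 5 hours, and AC50 values came from titrations.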

[3] = target: Cytochrome P450 1A2 (Homo sapiens) (UniProt P05177); experiment: p450-cyp1a2 (AID 410; calls by dose curve; note: potency is the fitted concentration of half-maximal effect;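 for activity change, negative = inhibition: -100% = full effect of reference inhibitor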); details: recombinant CYP1A2, luciferin-ME demethylation, luminescence; series mostly up to 11.4 µM
Sequence of Cytochrome P450 1A2 (Homo sapiens) (P05177 whole entry, looked up): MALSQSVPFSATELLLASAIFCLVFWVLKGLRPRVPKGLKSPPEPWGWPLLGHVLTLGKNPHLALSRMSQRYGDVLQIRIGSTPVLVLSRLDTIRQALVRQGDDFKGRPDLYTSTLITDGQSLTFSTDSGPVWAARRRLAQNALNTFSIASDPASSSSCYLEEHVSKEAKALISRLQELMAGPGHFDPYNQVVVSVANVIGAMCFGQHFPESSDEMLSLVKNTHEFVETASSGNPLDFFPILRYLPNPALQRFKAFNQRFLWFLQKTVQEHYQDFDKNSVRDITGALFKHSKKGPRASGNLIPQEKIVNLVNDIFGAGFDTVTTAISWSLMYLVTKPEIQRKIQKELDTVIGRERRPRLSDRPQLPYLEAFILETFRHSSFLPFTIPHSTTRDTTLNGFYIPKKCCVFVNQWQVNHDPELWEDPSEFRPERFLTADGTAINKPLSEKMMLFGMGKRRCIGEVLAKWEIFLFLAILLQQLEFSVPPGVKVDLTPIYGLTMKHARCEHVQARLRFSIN
In short: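 Luminescent readout of luciferin formed from Luciferin-ME by human CYP1A2; data normalized against complete inhibition by 57 uM furafylline. Enzyme 20nM, substrate 100uM at Km, 100mM KPO4 buffer, 60 min reaction at room temperature.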

[4] = NFAT Signaling Pathway (AID 444); details: Jurkat NFAT-bla M1, carbachol, beta-lactamase ratio, 5 h; at 7.69 µM (top of the series) unless noted;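 note: carbachol stimulus at about its EC50 of 1 µM final; % is set by controls: 0 for no effect and ±100 for the full control effect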
In short: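 Read-out: CCF4 FRET ratio (460 nm/530 nm) after 1 h RT dye loading, used for %activity and AC50 from titration series. Cells: Jurkat NFAT-β-lactamase/M1 line, treated with compound plus 1 uM carbachol for 5 h, 37 °C.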

[5] = Stat Signaling Pathway (AID 446); details: ME-180 SIE beta-lactamase reporter, IL-6 stimulated, 5 h; at 7.69 µM (top of the series) unless noted;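 note: ME-180 cervical cancer cells given 40 pM IL-6 alongside compound; SIE-controlled beta-lactamase reporter measured as 460/530 nm FRET emission ratio; % is set by controls: 0 for no effect and ±100 for the full control effect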
In short: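 Reporter line: ME-180 cervical carcinoma, SIE-beta-lactamase. Treatment: compound with 40 pM IL-6, 5 hrs, 37 C, in low-serum OPTI-MEM with 10 mM HEPES pH 7.3. Detection: 460/530 nm fluorescence.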

[6] = target: Glucocorticoid receptor (Homo sapiens) (UniProt P04150); experiment: GR-GFP Redistribution (AID 450;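 active = compounds whose dose series gives a full or clear partial fitted curve of increased nuclear translocation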; note: potency is the fitted concentration of half-maximal effect); details: U2OS GR-GFP nuclear translocation, laser cytometry, 2 h
Sequence of Glucocorticoid receptor (Homo sapiens) (P04150 whole entry, looked up, the tested form may be a part): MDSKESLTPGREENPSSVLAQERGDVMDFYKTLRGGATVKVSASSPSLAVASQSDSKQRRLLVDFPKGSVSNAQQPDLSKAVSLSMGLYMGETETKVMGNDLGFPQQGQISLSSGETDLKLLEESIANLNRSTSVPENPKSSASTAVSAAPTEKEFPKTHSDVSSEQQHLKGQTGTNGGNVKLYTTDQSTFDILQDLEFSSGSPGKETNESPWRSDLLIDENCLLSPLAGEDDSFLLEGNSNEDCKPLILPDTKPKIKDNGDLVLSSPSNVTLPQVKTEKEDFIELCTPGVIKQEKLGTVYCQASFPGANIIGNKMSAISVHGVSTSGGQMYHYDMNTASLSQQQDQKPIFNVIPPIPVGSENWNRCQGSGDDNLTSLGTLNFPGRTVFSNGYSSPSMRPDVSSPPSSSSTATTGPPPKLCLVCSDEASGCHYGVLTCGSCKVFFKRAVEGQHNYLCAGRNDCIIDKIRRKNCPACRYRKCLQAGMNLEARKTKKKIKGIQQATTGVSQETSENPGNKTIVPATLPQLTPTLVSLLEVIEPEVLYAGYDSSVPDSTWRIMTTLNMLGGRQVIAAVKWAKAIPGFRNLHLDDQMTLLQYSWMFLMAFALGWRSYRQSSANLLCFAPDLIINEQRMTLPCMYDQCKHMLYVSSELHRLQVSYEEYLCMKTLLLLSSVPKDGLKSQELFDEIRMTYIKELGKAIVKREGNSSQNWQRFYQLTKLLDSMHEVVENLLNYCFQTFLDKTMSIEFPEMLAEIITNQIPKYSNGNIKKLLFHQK

[7] = target: Glucocorticoid receptor (Homo sapiens) (UniProt P04150); experiment: GR-EFC Redistribution (AID 451; calls by dose curve; note: potency is the fitted concentration of half-maximal effect); details: CHO-K1 GR-EFC translocation, beta-gal luminescence, 2 h
In short: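 Translocation of GR-ED fusion to nuclear EA restores b-gal, read by luminescence after 1 h room-temperature detection. Engineered CHO-K1 biosensor cells, 1,000/well, exposed 2 h at 37 C to titrations up to 46 uM final.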

[8] = target: Mitogen-activated protein kinase 10 (Mus musculus) (UniProt Q61831); experiment: JNK3 AlphaScreen Assay (AID 530); details: JNK3 lysate, c-Jun phosphorylation; series mostly up to 11.4 µM;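 note: kinase came from lysate of stimulated human HepG2 cells; signal reports phosphorylation of biotinylated GST-cJun 1-79 at Ser73 with 10 µM ATP; % is set by controls: 0 for no effect and ±100 for the full control effect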
In short: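 Compound titrations were preincubated 15 minutes at room temperature with substrate, antibody and pre-activated JNK3-containing HepG2 lysate. Reactions were started with 10 uM ATP and stopped with EDTA-containing bead buffer for AlphaScreen detection.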

[9] = target: 3',5'-cyclic-AMP phosphodiesterase 4B (Homo sapiens) (UniProt Q07343); experiment: qHTS Assay for Inhibitors of PDE-IV (AID 607; active = well fitted activation curve with a large enough effect in the main read-out, with a control signal flat, not every such curve was filed as active; note: % of control where 0% means no effect); details: HEK293 ACTOne CNG channel cells, membrane potential fluorescence; series mostly up to 22.9 µM
Sequence of 3',5'-cyclic-AMP phosphodiesterase 4B (Homo sapiens) (Q07343 whole entry, looked up): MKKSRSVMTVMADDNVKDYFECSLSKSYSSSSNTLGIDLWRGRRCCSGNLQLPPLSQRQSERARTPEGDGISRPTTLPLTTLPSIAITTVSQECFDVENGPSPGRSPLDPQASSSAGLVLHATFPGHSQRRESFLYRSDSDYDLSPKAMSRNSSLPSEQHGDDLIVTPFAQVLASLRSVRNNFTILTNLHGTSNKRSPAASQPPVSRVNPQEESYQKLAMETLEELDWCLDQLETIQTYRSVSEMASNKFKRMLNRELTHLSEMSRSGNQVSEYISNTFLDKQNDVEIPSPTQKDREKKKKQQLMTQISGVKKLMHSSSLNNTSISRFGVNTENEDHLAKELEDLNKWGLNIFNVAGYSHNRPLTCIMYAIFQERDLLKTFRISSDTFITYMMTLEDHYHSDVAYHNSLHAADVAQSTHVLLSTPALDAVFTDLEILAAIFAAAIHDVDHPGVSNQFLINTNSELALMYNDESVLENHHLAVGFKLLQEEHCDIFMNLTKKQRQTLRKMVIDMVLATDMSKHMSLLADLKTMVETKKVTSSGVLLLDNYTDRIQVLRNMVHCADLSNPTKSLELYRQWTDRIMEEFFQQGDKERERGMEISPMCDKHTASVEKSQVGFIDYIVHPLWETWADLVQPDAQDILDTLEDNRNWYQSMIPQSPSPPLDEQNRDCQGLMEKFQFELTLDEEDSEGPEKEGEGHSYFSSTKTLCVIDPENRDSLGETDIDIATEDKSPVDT
In short: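 Cell-based read-out of cAMP via a modified cyclic nucleotide-gated channel and membrane potential dye (535/590 nm) in HEK293 cells expressing PDE4 endogenously. Compounds tested up to 22.9 uM final; 100 uM RO 20-1724 reference.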

O=S(O)O.O=S(O)O.[Co].[NH2-].[NH2-].[NH2-].[NH2-]
inactive: Potency [1] > 11.4 µM | activity change, negative = inhibition [2] -7.83% | Potency [3] | activity change, negative = inhibition [4] 15.9% | activity, negative = inhibition [5] 26% | Potency [6] > 46 µM | Potency [7] > 9.22 µM | Potency [8] | Potency [9]

O=C(O)[C@@H]1CCCN1Cc1c[nH]c2ccccc12
inactive: Potency [1] > 11.4 µM | activity change, negative = inhibition [2] 6.54% | Potency [3] | activity change, negative = inhibition [4] 6.95% | activity, negative = inhibition [5] 3.95% | Potency [6] > 46 µM | Potency [7] > 9.22 µM | Potency [8] | Potency [9]

C[C@@H](N1CCOCC1)[C@@](O)(c1ccccc1)c1ccccn1
inactive: Potency [1] > 11.4 µM | activity change, negative = inhibition [2] 2.55% | activity change, negative = inhibition [3] -2.5% [at 2.29 µM] | activity change, negative = inhibition [4] 12.6% | activity, negative = inhibition [5] 4.17% | Potency [6] > 46 µM | Potency [7] > 9.22 µM | Potency [8] | Potency [9]

C[N+]1(C)CCc2cc(O)c(O)cc2[C@H]1Cc1ccc(O)c(O)c1
inactive: Potency [1] > 11.4 µM | activity change, negative = inhibition [2] -2.63% | activity change, negative = inhibition [3] -12.1% [at 2.29 µM] | activity change, negative = inhibition [4] -9.29% | activity, negative = inhibition [5] 6.76% | Potency [6] > 46 µM | Potency [7] > 9.22 µM | Potency [8] | Potency [9]

[O-][N+](CCO)(CCO)c1ncnc2nc[nH]c12
inactive: Potency [1] > 11.4 µM | activity change, negative = inhibition [2] 1.99% | Potency [3] | activity change, negative = inhibition [4] -3.2% | activity, negative = inhibition [5] -1.19% | Potency [6] > 46 µM | Potency [7] > 9.22 µM | Potency [8] | Potency [9]

Nc1nc(N)c2[nH]cnc2n1 (tested in a mixture with another compound)
inactive: Potency [1] > 11.4 µM | activity change, negative = inhibition [2] 4.54% | activity change, negative = inhibition [3] -5.5% [at 2.29 µM] | activity change, negative = inhibition [4] 20.2% | activity, negative = inhibition [5] 4.45% | Potency [6] > 46 µM | Potency [7] > 9.22 µM | Potency [8] | Potency [9]

N[C@H]1[C@@H](C(=O)O)[C@H]2C=C[C@H]1C2
inactive: Potency [1] > 11.4 µM | activity change, negative = inhibition [2] 7.53% | Potency [3] | activity change, negative = inhibition [4] 24.6% | activity, negative = inhibition [5] 7.88% | Potency [6] > 46 µM | Potency [7] > 9.22 µM | Potency [8] | Potency [9]

CC(C)(C)c1ccc(OC(=O)Nc2ccc(O)c(C(=O)O)c2)cc1
inactive: Potency [1] > 11.4 µM | activity change, negative = inhibition [2] -0.0209% | activity change, negative = inhibition [3] 6.5% [at 2.29 µM] | activity change, negative = inhibition [4] 6.49% | activity, negative = inhibition [5] 0.0223% | Potency [6] > 46 µM | Potency [7] > 9.22 µM | Potency [8] | Potency [9]

O=C(O)/C(=C\c1ccc(O)cc1)c1cccc2ccccc12
inactive: Potency [1] > 11.4 µM | activity change, negative = inhibition [2] 1.02% | Potency [3] | activity change, negative = inhibition [4] 2.46% | activity, negative = inhibition [5] -8.2% | Potency [6] > 46 µM | Potency [7] > 9.22 µM | Potency [8] | Potency [9]

O=S(=O)(c1ccc(Br)cc1)N1CCN(S(=O)(=O)c2ccc(Br)cc2)CC1
inactive: Potency [1] > 11.4 µM | activity change, negative = inhibition [2] 14.8% | Potency [3] | activity change, negative = inhibition [4] -0.352% | activity, negative = inhibition [5] 5.43% | Potency [6] > 46 µM | Potency [7] > 9.22 µM | Potency [8] | Potency [9]

CN(C)CCCn1c2ccccc2c2cnccc21
inactive: Potency [1] > 11.4 µM | activity change, negative = inhibition [2] 1.6% | activity change, negative = inhibition [3] -20% [at 2.29 µM] | activity change, negative = inhibition [4] 2.32% | activity, negative = inhibition [5] 13.9% | Potency [6] > 46 µM | Potency [7] > 9.22 µM | Potency [8] | Potency [9]

Cc1n[nH]c2ccccc2c1=O
inactive: Potency [1] > 11.4 µM | activity change, negative = inhibition [2] -6.55% | activity change, negative = inhibition [4] -1.3% | activity, negative = inhibition [5] 10.2% | Potency [6] > 46 µM | Potency [7] > 9.22 µM | Potency [8] | Potency [9]
active: Potency [3] 0.398 µM

NCc1nnn(Cc2ccccc2)c1N
inactive: Potency [1] > 11.4 µM | activity change, negative = inhibition [2] 2.56% | Potency [3] | activity change, negative = inhibition [4] 19.4% | activity, negative = inhibition [5] -5.08% | Potency [6] > 46 µM | Potency [7] > 9.22 µM | Potency [8] | Potency [9]

CCOC(=O)CCCN
active: Potency [3] 6.31 µM
inactive: Potency [1] > 11.4 µM | activity change, negative = inhibition [2] -4.22% | activity change, negative = inhibition [4] 2.34% | activity, negative = inhibition [5] 8.34% | Potency [6] > 46 µM | Potency [7] > 9.22 µM | Potency [8] | Potency [9]

S=c1nc[nH]c2c1ncn2Cc1ccco1
inactive: Potency [1] > 11.4 µM | activity change, negative = inhibition [2] 8.99% | Potency [3] | activity change, negative = inhibition [4] -0.242% | activity, negative = inhibition [5] 5.55% | Potency [6] > 46 µM | Potency [7] > 9.22 µM | Potency [8] | Potency [9]

CC[C@](N)(C(=O)O)C(C)C
inactive: Potency [1] > 11.4 µM | activity change, negative = inhibition [2] 6.23% | Potency [3] | activity change, negative = inhibition [4] -9.09% | activity, negative = inhibition [5] -6.84% | Potency [6] > 46 µM | Potency [7] > 9.22 µM | Potency [8] | Potency [9]
